Test results published in PubChem BioAssay (EPA / NIEHS).
The source made the active and inactive calls. How the source made its calls: active means hit-call score of the fitted dose curve at least 0.9, where 1 is the maximum; inactive means score below 0.9.

Assay: ATG_CMV_CIS: Attagene CIS-FACTORIAL HepG2 Assay for human CMV (Internal Marker) (AID 2282928);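 further: endpoint acts as a background internal control marker rather than a target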
Conditions: HepG2 CMV promoter reporter, transcription factor profiling; actives raise or lower the signal
Experimental: ATG_CIS is a cell-based, multiplexed-readout assay that uses HepG2, a human liver cell line, with measurements taken at 24 hours after chemical dosing in a 24-well plate.ATG_CMV_CIS is one of 52 assay component(s) measured or calculated from the ATG_CIS assay. It is designed to make measurements of mRNA induction, a form of inducible reporter, as detected with fluorescence intensity signals by Reverse transcription polymerase chain reaction (RT-PCR) and Capillary electrophoresis technology.Data from the assay component ATG_CMV_CIS was analyzed into 1 assay endpoint. This assay endpoint, ATG_CMV_CIS, was analyzed with bidirectional fitting relative to DMSO as the negative control and baseline of activity. Using a type of inducible reporter, measures of mRNA for gain or loss-of-signal activity can be used to understand the background control at the transcription factor-level as they relate to the gene . Furthermore, this assay endpoint can be referred to as a secondary readout, because this assay has produced multiple assay endpoints where this one serves a background control function. To generalize the intended target to other relatable targets, this assay endpoint is annotated to the background measurement intended target family, where the subfamily is internal marker.
Human liver HepG2 cells are transiently transfected with multiple reporter transcription units (MRTUs) in 6-well plates using FuGene 6 reagent (Roche; 3 ml FuGene/1 mg DNA). The MRTU constructs are regulated by a cis-regulating element (promoter). […] A major difference between the CIS and TRANS system is that in CIS activities of endogenous TFs are measured, whereas the TRANS assay evaluates changes in activities of exogenous, chimeric NR-Gal4 proteins. […] At the end of 24 hour incubation, total RNA was isolated using TriZol reagent (Invitrogen). The isolated RNA is then reverse-transcribed using oligo(dT) primer and Mo-MLV reverse transcriptase (Invitrogen) with DNAse I (Ambion) treatment for 30 min. The one-tenth of the produced cDNA was amplified by PCR using Taq DNA polymerase (Invitrogen) and two reporter sequence-specific primers. The PCR products were fluorescently labeled by primer extension with 6-arboxyfluorescein (6-FAM) 5'-labeled reporter sequence-specific primer (2 min at 95 C, 20 s at 68 C and 10 min at 72 C) and these products were digested with 5U of HpaI (New England Biolabs) for 2h at 37 C. The fragments were purified using Qiaquick PCR columns (Qiagen), analyzed on an ABI 3130xL genetic analyzer (Applied Biosystems) with peak positions identified by using a set of X-rhodamine (ROX)-labeled MapMarker1000 molecular weight standards (BioVentures). The raw capillary electrophoresis data was processed using Attagraph software (Attagene).

| Structure (SMILES) | AC50 | outcome |
| --- | --- | --- |
| O=S(=O)(O)c1ccc2cc(O)c(S(=O)(=O)O)cc2c1 | 166 µM (active) | – |
| C=C[Si](OC(C)=O)(OC(C)=O)OC(C)=O | – | inactive |
| CC(=O)NS(=O)(=O)c1ccc(N)cc1 | – | inactive |
| O=C1OC(=O)c2cc(Oc3ccc4c(c3)C(=O)OC4=O)ccc21 | – | inactive |
| CC(C)(c1cc(Br)c(OCCO)c(Br)c1)c1cc(Br)c(OCCO)c(Br)c1 | 36.7 µM (active) | – |
| OC1OCCOC1O (stereo not given) | – | inactive |
| O=C1c2cccc(O)c2C(=O)c2c(O)cc(CO)cc21 | 11.3 µM (active) | – |
| Cc1cc(=O)n(-c2ccccc2)n1C | – | inactive |
| O=C(Oc1ccccc1)c1ccc2ccccc2c1O | – | inactive |
| N=c1ccn2c(n1)O[C@H]1[C@H](O)[C@@H](CO)O[C@H]12 | – | inactive |
| c1cc(C(c2ccc(OCC3CO3)cc2)C(c2ccc(OCC3CO3)cc2)c2ccc(OCC3CO3)cc2)ccc1OCC1CO1 (stereo not given) | 64.3 µM (active) | – |
| CCOC(=O)[C@H](C)O | – | inactive |
| N#[N+]c1ccc2c(S(=O)(=O)[O-])cccc2c1O | – | inactive |
| O=c1[nH]nc(-c2ccc([N+](=O)[O-])o2)o1 | – | inactive |
| CCc1nccnc1C | – | inactive |
| COC(=O)c1c(C)cc(O)c(C)c1O | – | inactive |
| Nc1ccc(N=Nc2ccccc2)c(N)n1 | – | inactive |
| C[C@]12CCC(=O)C=C1CC[C@@H]1[C@@H]2C(=O)C[C@@]2(C)[C@H]1CC[C@]2(O)C(=O)CO | – | inactive |
| O=C(C=Cc1ccccc1)OCc1ccccc1 | – | inactive |
| OCCNCc1ccccc1 | – | inactive |

| Structure (SMILES) | AC50 | outcome |
| --- | --- | --- |
| Cc1cc(C)c(C)c(O)c1 | – | inactive |
| CCOc1ccc(N)c([N+](=O)[O-])c1 | – | inactive |
| CC(C)(C)c1n[nH]c(=O)n(N)c1=O | – | inactive |
| CC(C)c1ccc(C#N)cc1 | – | inactive |
| Cc1cnc(NC(=O)C2=C(O)c3ccccc3S(=O)(=O)N2C)s1 | – | inactive |
| O=c1c2ccccc2nnn1CCl | – | inactive |
| CCOc1nc(F)cc2nc(S(=O)(=O)Nc3c(Cl)cccc3C(=O)OC)nn12 | – | inactive |
| CCCCCCCCCCCCCCCC[n+]1ccccc1 | 33.4 µM (active) | – |
| CC(=O)Oc1ccc(C(C)=O)cc1 | – | inactive |
| O=CC1CC1 | – | inactive |
| C#CC1(O)CC[C@H]2[C@@H]3CCC4=CCCC[C@@H]4[C@H]3CC[C@@]21C (stereo not given in full) | – | inactive |
| O=C(Nc1ccccc1SSc1ccccc1NC(=O)c1ccccc1)c1ccccc1 | – | inactive |
| COC(F)(F)C(F)(C(F)(F)F)C(F)(F)F | – | inactive |
| C=COCCCC | – | inactive |
| COc1ccc2nc(N)sc2c1 | – | inactive |
| O=C1c2ccccc2C(=O)C1c1nc2ccccc2c(Br)c1O | – | inactive |
| O=C(c1ccccc1)c1ccc(O)c(O)c1O | – | inactive |
| CC(=O)Nc1nnc(S(N)(=O)=O)s1 | – | inactive |
| CC1(C)[C@H]2CC[C@]1(C)C(=O)C2 | – | inactive |
| Cc1ccc(C(C)(C)C)cc1 | – | inactive |
